# NS1 inh: influenza NS1 inhibition; actives 0.4% (n = 270,000); Potency, µM (highest dose often 46.1 µM), inactives show at the top dose activity, positive = more growth; calls by dose curve; further: potency means the concentration at half of the fitted maximal effect; actives are rising curves; nearly all actives have a fitted effect of over 50% in size
#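 Recovery from NS1-induced slow growth read by OD600 in budding yeast switched to galactose assay medium (pH 6.0, -URA) at 1:100 dilution. Compound 23 nl per well; the matching strain lacking NS1 serves as control.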
# Pf growth 96h: P. falciparum growth inhibition at 96 hours; actives 6.9% (n = 320,000); P. falciparum luciferase reporter growth, 96 h; Potency, µM (top dose mostly 28.7 µM), for inactives: at the highest dose activity change, negative = inhibition, usual class: inhibitors; further: potency means the concentration at half of the fitted maximal effect; on the % scale 0 is the no-effect control and ±100 the full control effect
#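 Readout is luminescence from an integrated firefly luciferase in P. falciparum. Red cells, 2% hematocrit and 0.05% parasitemia final, were cultured with compound through two parasite generations (96 hours) at 37 C, 5% CO2.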
# Shiga toxin inh: Shiga toxin inhibition; Vero cells, Shiga toxin protein synthesis inhibition reporter; inhibition, % at 38.7 µM; actives 9.2% (n = 290,000); AID 2315; in the data active means inhibition mostly above about 28%, no sharp cut-off; inactive means mostly below about 43%; further: 0% is about no effect
# Pf growth 48h: P. falciparum growth inhibition at 48 hours (one generation); P. falciparum luciferase growth in erythrocytes, 48 h; Potency, µM (doses to about 28.7 µM), for the others: at the highest dose activity change, negative = inhibition, actives largely listed as inhibitors; actives 5.9% (n = 310,000); further: potency means the concentration at half of the fitted maximal effect; on the % scale 0 is the no-effect control and ±100 the full control effect
#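 Growth was read as firefly luciferase luminescence after a 48 h, 37 C, 5% CO2 exposure of compounds to reporter-bearing P. falciparum cultures (0.1% parasitemia, 2% hematocrit final) in Albumax-supplemented RPMI 1640.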
# CHX counter: affects cycloheximide protein synthesis inhibition readout, counter-screen | cell reporter, cycloheximide protein synthesis inhibition counterscreen | max response, % | actives 12% (n = 300,000); in the data active means max response mostly above about 13%, no sharp cut-off; inactive means mostly below about 14%; further: read at 38.3 µM for the half of the compounds with a filed dose; 0% is about no effect
# Numbers without * were called inactive; u = inconclusive; x = no result shown. Rows were chosen to be rich in hits. Some 21% of all compounds tested hit in one or more screens of this group. Unless noted, the call rests on the fitted dose curve; in most records, active means well fitted inhibition curve with a large enough effect; inconclusive means small, poorly fitted or top-dose-only effect, or another doubt; inactive means no such curve, though single readings can be large or run the other way.
SMILES,NS1 inh,Pf growth 96h,Shiga toxin inh,Pf growth 48h,CHX counter
CN1CCc2c(sc3c2c(=O)n(-c2cccc(Cl)c2)c2nncn32)C1,-2%,x,x,x,x
CCN(CC)CC(O)COc1ccc2c(c1)OCO2 (stereo unspecified),0%,30%,-3,x,-1
COC(=O)c1cc(-c2ccc(S(=O)(=O)N3CCCCC3)cc2)c(C(F)(F)F)s1,8%,u,20,12µM*,9
C/C(=N\NC(=O)c1cc(-c2ccccc2C)nc2ccccc12)c1cccnc1,22%,u,-14,1.9µM*,-4
O=C1OC(CN2CCOCC2)CN1N=Cc1ccc([N+](=O)[O-])o1 (stereo unspecified),x,u,x,13µM*,x
CCCC(=O)N1CCN(c2nc(CC(C)C)c3c(c2C#N)CCC3)CC1,-73%,0%,17,2.6µM*,7
CCOc1ccc(C(CCc2ccccc2)NC(=O)c2ccccc2F)cc1OCC (stereo unspecified),-7%,1.5µM*,-4,x,-2
Cc1cc(C(=O)Nc2ccc3c(c2)OCCO3)ccc1[N+](=O)[O-],4%,39%,x,260%,27*
Cc1ccc(C)n1-c1ccc2c(c1)COC2=O,21%,30%,31,u,-1
O=S(=O)(Nc1ccc2c(c1)OCO2)c1ccc(F)c(F)c1,x,-19%,x,3%,x
c1ccc(N2CCN(c3nc(-c4ccccn4)nc4ccccc34)CC2)cc1,-66%,2.9µM*,-18,1.9µM*,1
CC(C)(C)C(=O)Oc1ccc2cc(-c3ccc4ccccc4n3)c(=O)oc2c1,7%,22%,-1,41%,-2
Cc1ccccc1OCCC(=O)OCC(=O)Nc1ccc(N2CCOCC2)cc1,-5%,30%,12,8%,14*
CC(C)(C)CC(C)(C)NC(=O)c1ccc2snnc2c1,-44%,-15%,-14,-23%,-1
O=C(NNC(=O)c1ncc(Cl)c(Cl)c1Cl)c1ccc(F)cc1,-9%,48%,2,u,10
O=C(Nc1ccccc1)N1CCC(C(=O)N(Cc2ccco2)Cc2cccs2)CC1,-8%,1.7µM*,12,u,5
COc1ccc(C2CC(c3ccccc3)=NN2C(=S)Nc2ccccc2)cc1 (stereo unspecified),x,u,-9,u,10
O=C(Nc1nnc(SCc2c(Cl)cccc2Cl)s1)C1CC(=O)N(c2ccc3c(c2)OCCO3)C1 (stereo unspecified),6%,u,17,1%,7
O=C1/C(=C\c2cccs2)CCC/C1=C/c1cccs1,x,183%,x,134%,x
CN(CC(=O)Nc1cccc(S(=O)(=O)NC2=NCCCCC2)c1)Cc1ccc(C(C)(C)C)cc1,-1%,u,-28,u,-2
S=C(c1cn(CCOc2cccc3ccccc23)c2ccccc12)N1CCCC1,18%,u,-9,13µM*,-4
C=C1c2cc3c(cc2NC(=S)N1Cc1ccccc1)OCO3,12%,u,-3,12µM*,12
CCOc1ccccc1NC(=O)COC(=O)CNS(=O)(=O)c1ccc(C)cc1,-28%,-24%,-8,-18%,1
O=C(Nc1nc2c(F)cc(F)cc2s1)c1ccco1,-88%,205%,38*,91%,37*
Cc1ccc(NC(=O)CNc2cccc(S(=O)(=O)N3CCCC3)c2)cc1F,x,5.2µM*,x,9.3µM*,x
SMILES,NS1 inh,Pf growth 96h,Shiga toxin inh,Pf growth 48h,CHX counter
O=C(CNc1cccc(S(=O)(=O)N2CCCC2)c1)Nc1ccc(F)c(F)c1,x,1.3µM*,x,1.5µM*,x
COc1ccc(CCn2c(N)c(S(=O)(=O)c3cccs3)c3nc4ccccc4nc32)cc1OC,-36%,u,-8,9.3µM*,9
COc1ccccc1CCCNC(=O)C1CCC(=O)N(CCc2ccc(Cl)cc2)C1 (stereo unspecified),-30%,u,-3,-30%,8
NC(Cc1ccccc1)c1nc2ccccc2[nH]1 (stereo unspecified),9%,28%,48*,32%,18*
CCC(C)NC(=O)c1ccc(CNS(=O)(=O)c2ccc3c(c2)C(C)(C)C(=O)N3C)cc1 (stereo unspecified),-1%,9.3µM*,-4,0%,-3
COc1ccc(NC(=O)c2ccc(S(=O)(=O)N(C)C)cc2)cc1,-2%,u,35,-4%,15
CNC(=S)N1N=C(c2cccs2)CC1c1ccc(OC)cc1 (stereo unspecified),15%,u,-14,0%,-3
CC1=CC2=NC(=O)/C(=C/c3cccs3)C(=N)N2O1,-5%,23%,-14,20%,-1
Fc1ccc(C2=CCN(C(c3ccc(Cl)cc3)c3nnnn3Cc3ccccc3)CC2)cc1 (stereo unspecified),10%,-22%,-7,12µM*,-2
C/C(CC(=O)Nc1ccccc1C#N)=N\NC(=O)c1ccncc1,2%,23%,39,-19%,12
Fc1ccc(NC2=NCCS2)cc1Cl,-43%,-13%,6,11%,0
CN(C)CC(C)(C)CNC(C(=O)Nc1ccc(Cl)cc1C(F)(F)F)c1ccccc1 (stereo unspecified),x,u,-8,u,6
CCOC(=O)Nc1ccc(NCc2ccc(F)cc2)nc1N,u,6.7µM*,x,13µM*,x
COc1ccccc1NS(=O)(=O)c1cc(C(=O)N2CCCC2)ccc1F,x,u,x,3.3µM*,x
COc1cc(CN2CCC(N3CCC(C(=O)N4CCCC4)CC3)CC2)cc2c1OCO2,2%,-6%,4,32%,-3
CC1CCCCC12NC(=O)N(CC(=O)Nc1ccc(N3CCCCC3)cc1)C2=O (stereo unspecified),x,48%,x,43%,x
CC(=O)Nc1cccc(-c2csc(Nc3ccc(C)cn3)n2)c1,14%,u,98*,32%,69*
O=C(OCC(=O)N1CCCCCC1)c1ccc(F)cc1F,x,20%,x,47%,x
COc1cc(N=CC2=C(O)c3ccccc3C2=O)cc(OC)c1,4%,-105%,64*,6%,20*
Cc1ccc(Nc2nc3ccccc3c(=O)s2)cc1C,u,-21%,-1,6%,-3
COc1cccc(C(=O)C2CCCN(Cc3ccon3)C2)c1 (stereo unspecified),-1%,u,1,8%,7
Cc1cccc(N(CC(=O)NCc2ccco2)C(=O)CCC(=O)Nc2nccs2)c1,3%,-15%,-13,38%,1
COc1ccc2[nH]c(C(=O)NCCCn3ccnc3)cc2c1,0%,u,-5,u,-2
COC(=O)c1ccc(CNC(=O)CNc2cc(C(F)(F)F)ccc2N2CCOCC2)cc1,-13%,8.3µM*,-21,x,-3
O=C(NCCNC(=O)c1cccnc1)c1ccc(Br)cc1,1%,44%,11,-27%,-2

# Screening results as filed in PubChem BioAssay.
